From PubChem
The sample as a whole holds a higher share of hits than the screen did.
nsP2pro primary: inhibitors of chikungunya virus nsP2 protease; Q8JUX6; FRET peptide cleavage, nsP2pro, fluorescence 1 h; Potency, µM (highest dose often 24.9 µM), hits mostly inhibitors; hit rate 1.1% among 31,000; AID 1964107; further: nearly all actives have a fitted effect of over 60% in size
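FRET cleavage of 2.5 uM peptide 2 by 150 nM CHIKV protease domain at pH 8.0 (Tris, Tween 20). Compounds at 7 concentrations (up to 25 uM) preincubated 15 min. Fluorescence read after 1 h at room temperature.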
nsP2 cell sec: inhibits CHIKV nsP2 protease in cells. shares compounds with nsP2pro primary. hit rate 10% among 450. cell-based CHIKV nsP2 protease reporter assay. Potency, µM (highest dose often 51.1 µM), actives largely listed as inhibitors. AID 1964100; further: nearly all actives have a fitted effect of over 70% in size
CHIKV NSP2 FL: selectivity test for CHIKV nsP2 protease inhibitors: full-length NSP2; shares compounds with nsP2pro primary; Full-length CHIKV NSP2 protease enzymatic counterscreen; Potency, µM (highest dose often 50.7 µM), hits mostly inhibitors; hit rate 39% among 410; AID 1964101; further: nearly all actives have a fitted effect of over 65% in size
Furin counter: selectivity counter-screen for CHIKV nsP2 protease inhibitors: human furin; shares compounds with nsP2pro primary; Recombinant human furin enzymatic counterscreen, fluorogenic substrate; Potency, µM (titrated, usually from 50.6 µM), actives largely listed as inhibitors; hit rate 6% among 410; AID 1964102
nsP2 NS23 pep: selectivity test for CHIKV nsP2 protease inhibitors: endogenous NS2/3 peptide | shares compounds with nsP2pro primary | Potency, µM (doses to about 51 µM), hits mostly inhibitors | Purified CHIKV nsP2 protease, endogenous NS2/3 peptide cleavage | hit rate 34% among 410; further: nearly all actives have a fitted effect of over 55% in size
Papain cs: papain protease inhibition, counterscreen for nsP2pro inhibitors; hit rate 5% among 410; AID 1964104; Potency, µM (series often up to 51 µM), actives largely listed as inhibitors; purified papain protease activity, enzymatic inhibition; shares compounds with nsP2pro primary
nsP2pro conf qHTS: confirmation of CHIKV nsP2 protease inhibitors. hit rate 43% among 410. CHIKV nsP2 protease enzymatic activity, qHTS. shares compounds with nsP2pro primary. Potency, µM (titrated, usually from 25.5 µM), usual class: inhibitors. AID 1964105; further: nearly all actives have a fitted effect of over 75% in size
HCV NS3 counter: selectivity counter-screen for CHIKV nsP2 protease inhibitors: HCV NS3/4A; shares compounds with nsP2pro primary; HCV NS3/4A protease biochemical counterscreen; Potency, µM (titrated, usually from 50.9 µM), usual class: inhibitors; hit rate 20% among 410; AID 1964106; further: nearly all actives have a fitted effect of over 55% in size
Large screens that a line does not name were inactive (follow-up assays come after a bar, where shown). The call rests on the fitted dose curve.

C=C1[C@@H]2CC[C@@]3(C)[C@H](c4ccoc4)OC(=O)C[C@]13O[C@H]1CC(=O)C(C)(C)[C@H](C(O)C(=O)OC)[C@]12C (stereo not given in full)	none
O=C(O)c1cccc(-c2noc(-c3cccc(C(F)(F)F)c3)n2)c1	none
COCCc1noc(-c2ccc(N(C)Cc3ncc(C)[nH]3)nc2)n1	none
Brc1ccc(CN2CCc3nc(Nc4ccccc4)ncc3C2)s1	nsP2pro primary inconclusive | nsP2 cell sec inactive | CHIKV NSP2 FL inactive | Furin counter inactive | nsP2 NS23 pep inactive | Papain cs inactive | nsP2pro conf qHTS inactive | HCV NS3 counter inactive
FC(F)(F)c1ccccc1-c1nc2c(c(NCc3ccc(-c4cccnc4)cc3)n1)CCC2	none
Cc1cc(NS(=O)(=O)c2ccc(NC(=O)Cc3ccc(C)c(C)c3)cc2)no1	none
C=C1C(=O)O[C@@H]2C[C@@H](C)[C@]34C[C@]5(C(=O)O[C@H]6CC(C)=C([C@H](C)CCCO)[C@H](OC(=O)C(C)CC)[C@H]65)[C@@H](C(C)=C3C[C@@H]12)[C@H]4OC(C)=O (stereo not given in full)	none
COc1ccc(-c2ccc3nc(-c4ccc(C)c(F)c4)oc3c2)c(OC)c1OC	none
CCN1C[C@@]2(COC)C3[C@@H](OC)C4[C@@H]1[C@@]3(C1C[C@]3(O)[C@H](OC(=O)c5ccccc5)C1[C@]4(OC(C)=O)[C@@H](O)[C@@H]3OC)[C@@H](OC)C[C@H]2O (stereo not given in full)	none
COc1cnc(-c2ccccc2C(C)C)nc1NCc1ccc(-c2cccnc2)cc1	none
O=C(c1ccc(F)cc1)N1CCC(C(=O)N2CCCC(c3nc4ccncc4[nH]3)C2)CC1 (stereo not given)	none
NCCS[As](SCCN)c1ccc(Nc2nc(N)nc(N)n2)cc1	none
C[C@@H]1O[C@@H](O[C@H]2[C@H](O)[C@@H](O)[C@H](OC(=O)[C@]34CCC(C)(C)C[C@H]3C3=CCC5[C@@]6(C)CC[C@H](O[C@@H]7O[C@H](C(=O)O)[C@@H](O)[C@H](O)[C@H]7O)C(C)(C)C6CC[C@@]5(C)[C@]3(C)CC4)O[C@@H]2CO)[C@H](O)[C@H](O)[C@H]1O (stereo not given in full)	none
Cc1ccc(OCCn2c3c(c4ccccc42)CN(C(=O)C2CCCCC2)CC3)cc1	none
COC1(C(=O)N[C@@H](C)c2ccc(-n3cc(F)cn3)nc2)CCC(c2nc(C)cc(Nc3cc(C)[nH]n3)n2)CC1 (stereo not given in full)	none
O=C1CO[C@H]2CCN(Cc3ccc4c(c3)CCO4)CC[C@@H]2N1Cc1ccccc1	none
O=C(c1cccc([N+](=O)[O-])c1)N1c2ncnn2C2(CCCCC2)[C@@H]2CCCC[C@@H]21	none
COc1ccccc1C(=O)Nc1nc(-c2ccccc2)cs1	none
CCCC1=Nc2cc(C(=O)NCCCN3CCCCC3CC)ccc2Sc2ccc(C)cc21 (stereo not given)	none
CCN(CC)CCNc1ccc(CO)c2sc3ccccc3c(=O)c12	nsP2pro primary inconclusive | nsP2 cell sec inconclusive | CHIKV NSP2 FL inactive | Furin counter inactive | nsP2 NS23 pep inconclusive | Papain cs inactive | nsP2pro conf qHTS inactive | HCV NS3 counter inactive
Cc1ccc(OCCn2c(CCNC(=O)c3ccsc3)nc3ccccc32)cc1	none
CC(C)n1cnnc1CC1CCN(S(=O)(=O)Cc2ccccc2)C1 (stereo not given)	none
CN1C(C(=O)Nc2ccc(OC(F)(F)F)cc2)=CC(c2cccs2)=NS1(=O)=O	none
CCOC(=O)C1CCN(c2ccc(NCc3ccc(-c4ccc(C#N)cc4)o3)cc2)CC1	nsP2pro primary 4.47µM | nsP2 cell sec 20.6µM | CHIKV NSP2 FL inconclusive | Furin counter inactive | nsP2 NS23 pep inconclusive | Papain cs inactive | nsP2pro conf qHTS inactive | HCV NS3 counter 3.66µM
Cc1ccc(S(=O)(=O)Nc2cnccc2C(=O)Nc2ccncc2)cc1	none
COc1ccccc1[C@@H]1C2=C(CC(C)(C)CC2=O)Nc2n[nH]c(C(F)(F)F)c21	none
O=C(CC[C@H]1NC(=O)c2ccccc2NC1=O)Nc1nnc(C2CC2)s1	none
CC(C)(C)OC(=O)N1CCN(c2ccc(NCc3ccc(-c4ccc(C#N)cc4)o3)cn2)CC1	none
Cc1cc(C)nc(NC(=S)N2CCN(c3cccc4[nH]ccc34)CC2)c1	none
Cc1ccccc1-c1nccc2c(=O)cc(C3=CCOCC3)oc12	none
OCc1ccc(-c2ccc3ncnc(NCCc4cnc[nH]4)c3c2)o1	nsP2pro primary 1.1µM | nsP2 cell sec 21µM | CHIKV NSP2 FL inactive | Furin counter inactive | nsP2 NS23 pep inactive | Papain cs inactive | nsP2pro conf qHTS inactive | HCV NS3 counter 10µM
CC(C)(C)OC(=O)N1CCN(c2ccc(NCc3ccc(-c4ccc(C#N)cc4)o3)nc2)CC1	none
Oc1ccc(C2COc3cc(O)ccc3C2)cc1 (stereo not given)	none
OC1C=C2C3CN(Cc4cc5c(cc43)OCO5)C2CC1O (stereo not given)	none
Cc1c(C(=O)OCC2CCCC2)[nH]c2c1C(=O)CC(c1ccco1)C2 (stereo not given)	nsP2pro primary 3.98µM | nsP2 cell sec inconclusive | CHIKV NSP2 FL inactive | Furin counter inactive | nsP2 NS23 pep inactive | Papain cs inactive | nsP2pro conf qHTS inactive | HCV NS3 counter inactive
CCC(C)C(=O)N1CCC2(CCc3nn(Cc4ccccc4)c(=O)n3CC2)CC1 (stereo not given)	none
CN1CCN(c2ccc(Nc3nc(-c4ccncc4)nc4ccccc34)cc2F)CC1	none
CCS(=O)(=O)N1CCC2(CC1)CN(c1cccc(F)c1)C2c1ccccc1 (stereo not given)	none
CCCC(=O)O[C@H]1CN2CC[C@H](O)[C@@H]2[C@@H](O)[C@@H]1O	none
